Measured values: PubChem BioAssay (Tox21)
Inconclusive results are not listed. Unmarked numbers belong to inactive results. Calls come from the whole dose curve; as a rule, active = well fitted cell-killing curve with a large enough effect in the repeat runs; inconclusive = weak or mixed curves, or effect the other way; inactive = no such curve, though single readings can be large or run the other way.

Test: qHTS assay to identify small molecule antagonists of the vitamin D receptor (VDR) signaling pathway - cell viability counter screen (AID 743225); note: nearly all actives have a fitted effect of over 50% in size
Settings: VDR-bla HEK293T viability, CellTiter-Glo luminescence, 16 h; series mostly up to 61 µM; viability change, negative = cytotoxic: at the top concentration
Excerpt: U.S. Tox21 Program National Center for Advancing Translational Sciences [NCATS] NIH Chemical Genomics Center [NCGC] U.S. Environmental Protection Agency [EPA] National Institutes of Environmental Health Sciences [NIEHS] National Toxicology Program [NTP] U.S. Food and Drug Administration [FDA] Tox21 Assay Overview: The vitamin D receptor (VDR), a member of nuclear hormone receptor superfamily, plays a critical role in calcium homeostasis and bone metabolism. It is also involved in cell differentiation and growth, and thrombogenicity. To identify the compounds that inhibit VDR signaling, the VDR-UAS-bla HEK 293T cell line (Invitrogen, Carlsbad, CA, USA) containing a beta-lactamase reporter gene under the control of an upstream activator sequence (UAS) was used to screen the Tox21 10K compound library. The cytotoxicity of the Tox21 compound library against the VDR-bla cell line was tested in parallel by measuring the cell viability using CellTiter-Glo assay (Promega, Madison, WI) in the same wells.
Tox21 Assay Protocol Summary: VDR-bla cells were dispensed at 2,000 cells/5 uL of assay medium per well into black wall/clear-bottom 1536-well plates using a Multidrop Combi (Thermo Fisher Scientific, Waltham, MA) dispenser. After the assay plates were incubated at a 37C and 5% CO2 for 4 h, 23 nL of compounds dissolved in DMSO, positive controls or DMSO only was transferred to the assay plate by a Pintool station (Kalypsys, San Diego, CA), followed by addition of 1 uL of 1-alpha, 25-Dihydroxy Vitamin D3 (3 nM, final concentration in the wells) using a Bioraptr Flying Reagent Dispenser (FRD) workstation (Beckman Coulter, Indianapolis, IN). The plates were incubated at 37C and 5% CO2 for 16 h, and then 1 uL of LiveBLAzerTM B/G FRET substrate was added using a Bioraptr FRD. The plates were incubated at room temperature for 2 h and fluorescence intensity was measured by an Envision plate reader (PerkinElmer, Shelton, CT). For cell viability readout that measures cytotoxicity, 3 ul/well of CellTiter-Glo reagent was added into the assay plates using a Bioraptr FRD. After 30 min incubation at room temperature, the luminescence intensity in the plates was measured using a ViewLux plate reader (PerkinElmer).
% is set by controls: 0 for no effect and ±100 for the full control effect.

| Structure (SMILES) | viability change, negative = cytotoxic |
| --- | --- |
| CCCS(=O)c1ccc2nc(NC(=O)OC)[nH]c2c1 (stereo not given) | -4.92% |
| Cc1cc(NS(=O)(=O)c2ccc(N)cc2)nc(C)n1 | -1.62% |
| C[C@@H]1CN(c2c(F)c(F)c3c(=O)c(C(=O)O)cn(C4CC4)c3c2F)C[C@H](C)N1 | -1.02% [at 28.5 µM] |
| FC(F)(F)C(Cl)(Cl)Cl | 0.793% |
| CCCCCCn1c(=O)c2c(ncn2C)n(C)c1=O | 18.2% |
| CCCCOc1cc(C(=O)NCCN(CC)CC)c2ccccc2n1 | 0.28% |
| Cc1c(N)cccc1N | 0% [at 78.8 µM] |
| CS(=O)(=O)c1ccc([C@@H](O)[C@@H](CF)NC(=O)C(Cl)Cl)cc1 | -0.803% |
| Cc1cc(S(=O)(=O)O)c(N)cc1Cl | -4.29% [at 78.8 µM] |
| CC(C)Nc1nc(N)nc(Cl)n1 | -0.417% |
| O=C(C(Cl)Cl)N1CCOC12CCCCC2 | 4.36% |
| CC(C)C(=O)OC/C=C/c1ccccc1 | 2.47% |
| CN(C)Cc1ccccc1 | -13.8% [at 78.8 µM] |
| CC(CNC1CCCCC1)OC(=O)c1ccccc1 (stereo not given) | 11.5% |
| CC(C)O | 16.5% [at 78.8 µM] |
| Cn1cnc2c(F)c(Nc3ccc(Br)cc3Cl)c(C(=O)NOCCO)cc21 | 2.19% |
| CCCCNCCCC | 0% |
| CCN1CC(CCN2CCOCC2)C(c2ccccc2)(c2ccccc2)C1=O (stereo not given) | 2.84% |
| CCOC(=O)C1CC(=O)C(=C(O)C2CC2)C(=O)C1 (stereo not given) | 13.3% |
| CC1(C)C(=O)N(Cl)C(=O)N1Br | 9.15% |

| Structure (SMILES) | viability change, negative = cytotoxic |
| --- | --- |
| C/C(=N\O)[C@@H](C)NCC(C)(C)CN[C@H](C)/C(C)=N/O | -13.9% |
| O=c1[nH]c(=O)n([C@H]2C[C@H](O)[C@@H](CO)O2)cc1C(F)(F)F | 29.3% |
| CCCCCCCCCC#N | 12% |
| Cc1c(C(=O)NCCO)[n+](=O)c2ccccc2n1[O-] | 0.218% |
| COc1cc(N)c(Cl)cc1C(=O)NC1CCN(Cc2ccccc2)CC1 | -30.5% |
| Cc1ncc(CO)c(CN)c1O | 12.9% |
| C=CCCCCCCCCO | 7.4% |
| O=C(CC(=O)C(F)(F)F)c1ccccc1 | -8.82% [at 78.8 µM] |
| Clc1cccc(-c2cc(Cl)cc(Cl)c2)c1 | 2.43% |
| Cc1ccc([N+](=O)[O-])c(N)c1 | 8.92% |
| O=C1CCCCC1C1CCCCC1 (stereo not given) | -3.03% |
| CC(C)S | 11.4% [at 78.8 µM] |
| CC(C)(C)C1CCCCC1=O (stereo not given) | 14.2% |
| CCCCCCCCOC(=O)CCCCCCCCC(=O)OCCCCCCCC | -4.63% |
| OCCN(CCO)c1ccccc1 | -18% |
| NC(=O)Cc1cccc(C(=O)c2ccccc2)c1N | 12.5% |
| Cc1c[nH]c(=S)[nH]c1=O | -1.46% |
| C=C(C)C(=O)OCCOP(=O)(O)O | 6.93% [at 78.8 µM] |
| C=CCCC=C | 0.636% [at 78.8 µM] |
| CCCCCCCCc1ccc(S(=O)(=O)O)cc1 | -28.8% |
